In the library only some 3.5% were active in any assay of this set; here they are far more common.
mHTT CaM bind = disrupts binding of mutant huntingtin to calmodulin | AlphaScreen His-mHTT/GST-CaM binding, luminescence | inhibition, % at 15 µM | P42858 | 190,000 compounds, 3.6% hits | AID 1671202;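 further: 0% = both proteins with DMSO and 100% = one protein alone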
Pf apPOL block = Pf-apPOL DNA polymerase inhibition; Recombinant Pf-apPOL, molecular beacon fluorescence, 1.5 h; inhibition, % at 10 µM; 210,000 compounds, 0.25% hits; AID 1794808
An asterisk follows results filed as active; . = no result given. No stated cut-off is given here; in the data, active means inhibition above about 50%; inactive means the rest.

SMILES	mHTT CaM bind	Pf apPOL block
CC(=O)N1/C(=C/c2ccc(N(C)C)cc2)C(=O)c2ccccc21	84.0*	-1.2
CCCC(=O)NC(c1ccc(N(C)C)cc1)c1cc(Cl)c2cccnc2c1O (stereo unspecified)	43.0	-1.7
COc1ccc(C2Oc3c(Br)cc(Br)cc3C=C2[N+](=O)[O-])cc1OC (stereo unspecified)	69.0*	-6.9
C=CCCCC(=O)Nc1ccccc1Br	25.6	67.2*
O=C(Nc1nc(-c2ccccn2)cs1)c1ccc(Oc2ccccc2)cc1	94.0*	-5.1
CC1=NN(c2ccccc2)C(=O)/C1=C/c1ccc([N+](=O)[O-])cc1	33.0	-3.4
COc1cc(C2C(C#N)=C(N)Oc3c2oc(CO)cc3=O)cc(OC)c1OC (stereo unspecified)	1.9	3.9
Cc1cccc(Oc2ccc(N3C(=O)C=CC3=O)cc2)c1C	49.0	-9.4
O=C(c1ccccc1O)N1N=C(c2ccc(Cl)cc2)CC1(O)C(F)(F)F (stereo unspecified)	59.0*	-1.3
CC(C)(C)N=C1Nc2ccccc2NC12CCCN(C(=O)NCc1cccc(F)c1)C2 (stereo unspecified)	99.5*	-4.2
COc1ccc(NC(=O)C2CCN(c3cc(N4CCCC4)ncn3)CC2)cc1OC	16.7	-8.1
CCc1ncn2ccnc(NCc3cccs3)c12	25.3	-3.9
O=C(c1cccc(Cl)c1)N1CCC(C(=O)N2CCN(Cc3ccccc3)CC2)CC1	10.0	-0.4
COc1ccc(NCc2ccc(OC)c(OC)c2)cc1	11.1	10.2
CCC(=O)N(C)CC(=O)N1N=C(c2ccc(C)c(C)c2)CC1c1ccc(F)cc1 (stereo unspecified)	71.5*	-6.3
CCn1c(N2CCC(C(=O)Nc3cccc(OC)c3)CC2)cc(=O)n(C)c1=O	44.1	-0.5
O=C(c1ccc(OCC2CCN(C(=O)c3ccc(F)c(Cl)c3)CC2)cc1)N1CCCC1	33.5	0.9
O=C(COc1ccccc1F)N1CCC(Oc2nc3ccccc3s2)CC1	41.0	-12.8
CN(C)C(=O)c1cnn(-c2cccc(F)c2)c1-n1cccc1	2.7	-1.6
Cc1ccc(-c2csc3ncnc(Nc4ccc(N5CCOCC5)cc4)c23)cc1	60.4*	-0.3
O=C(O)/C=C/c1cccc(N=Cc2ccc(N3CCOCC3)cc2)c1	-6.0	1.6
Cc1ccc(NC(=O)c2[nH]c3cc(C)sc3c2CN2CCOCC2)c(C)c1	8.7	14.0
Nc1ccc(Oc2cccc(Oc3ccc(N)cc3)c2)cc1	52.1*	-17.8
O=C(NCc1cccc(Cl)c1)c1cc2n(n1)CCCN(Cc1ccc(Cl)cc1)C2=O	64.2*	12.4
Cc1cc(C)n2nc(SCC(=O)Nc3cccc(Cl)c3)nc2n1	6.0	-9.0
SMILES	mHTT CaM bind	Pf apPOL block
CCOCCCNC(=O)C1CCN(Cc2cc3ccccc3n2Cc2ccccc2)CC1	75.5*	0.6
CCOc1ccc(-n2sc3c(c2=S)-c2ccc(OC)cc2NC3(C)C)cc1	93.7*	.
CCOCCCNC(=O)C1CCN(c2nccnc2Sc2ccccc2)CC1	-4.8	0.4
O=C(NCc1cccc(F)c1)c1ccc2c(c1)Sc1ncccc1C(=O)N2C1CC1	-4.2	-4.6
COc1cccc(C(=O)N2CCN(c3cc(-c4cccc(C)c4)ncn3)CC2)c1	15.9	0.3
COc1ccc(C2C3=C(CCCC3=O)Nc3nc(-c4cccc(C)c4)nn32)cc1OC (stereo unspecified)	85.5*	-1.8
Cc1ccc(N(C(=O)c2ccccc2)C2C=CS(=O)(=O)C2)cc1 (stereo unspecified)	-4.0	-2.7
Cc1cc(C)c(S(=O)(=O)Nc2ccc3oc4c(c3c2)C(=O)CCC4)c(C)c1	-5.0	-6.9
Cc1ccc(-c2nn(C)c(=O)c3ccccc23)cc1S(=O)(=O)NCCCO	0.0	95.1*
O=[N+]([O-])c1cc([N+](=O)[O-])c2cccnc2c1Nc1ccccc1	13.0	-2.7
COc1cc(C(=O)N2CCN(CC3CC4C=CC3C4)CC2)cc(OC)c1OC (stereo unspecified)	9.0	-9.8
CCC(=O)NCCc1csc(C2CCN(C(=O)c3ccc(C)c(C)c3)CC2)n1	20.4	-3.9
Cc1cccc(CNC(=O)c2nn(C)c3c2CN(C(=O)c2cccc(Cl)c2)CC3)c1	76.0*	-9.0
O=[N+]([O-])c1cc(C(F)(F)F)cc([N+](=O)[O-])c1NCCCn1ccnc1	.	-4.2
O=C1C=CC(=NS(=O)(=O)c2ccc(Cl)cc2)C=C1	48.0	-6.4
Cc1cccc(CNC(=O)c2nn(C)c3c2CN(C(=O)c2c(F)cccc2F)CC3)c1	-7.9	-6.6
CN1C(=O)Cc2ccccc2C1C(=O)N1CCN(c2ccccc2F)CC1 (stereo unspecified)	2.6	0.4
O=C(Cc1cccs1)N1CCCC1c1nc(-c2ccccc2)n[nH]1 (stereo unspecified)	-0.7	3.7
N#CC1=C(N)Oc2n[nH]c(-c3ccccn3)c2C1c1ccncc1 (stereo unspecified)	53.0*	13.2
COc1ccc(-c2ccc(CN3C(C(C)C)C(=O)N(Cc4cn(CCC5OCCCO5)nn4)CCS3(=O)=O)cc2)cn1 (stereo unspecified)	50.1*	-16.4
CC1=C(C(=O)Nc2cccc(C(F)(F)F)c2)C(c2ccccc2)C2=C(CCCC2=O)N1 (stereo unspecified)	36.0	-2.2
O=C(c1cccc(F)c1)N1CCCC2(C1)Nc1ccccc1NC2=NC1CCCC1 (stereo unspecified)	18.4	-4.5
CCOc1ccc(C(Nc2ccccn2)c2ccc3ccc(C)nc3c2O)cc1C (stereo unspecified)	75.0*	25.1

Source: PubChem (University of Kansas High Throughput Screening Laboratory)
